Assay results published in the supplement of paper PMC10849652.
About 8,800 targets were measured; listed, in parts, are those with a hit and a random draw of the rest. About 0.5% of all pairs of compound and target were hits. Unmarked numbers belong to inactive results.

Legend:
Assay in all cases: log2 fold change, soluble protein after heating vs DMSO (PISA); higher = thermal stabilisation; K562 lysate, 10 uM; active = over 0.2 and 3.5 SD of the protein, either way, in both replicates (recomputed)
vemurafenib = compound: CCCS(=O)(=O)Nc1ccc(F)c(C(=O)c2c[nH]c3ncc(-c4ccc(Cl)cc4)cc23)c1F [vemurafenib]
Procedure, shortened: (§1)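 Values give the log-two fold change in thermal stability against solvent controls, from duplicates. Crude K562 extract at 1 mg/mL protein, made by dounce homogenisation in PBS pH 7.4 with 1 mM MgCl2, was treated with 10 μM compound for 30 min. After 3 min heating across 48°C-58°C, aliquots were pooled, adjusted to 0.5% NP-40 at 4°C and centrifuged at 21,000xg for 90 min. The supernatant was measured by TMTpro 16plex LC-MS/MS with channel sums equalised.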

[1] = compound: CCCS(=O)(=O)Nc1ccc(F)c(C(=O)c2c[nH]c3ncc(Cl)cc23)c1F
Procedure, shortened: as §1

barasertib = compound: CCN(CCCOc1ccc2c(Nc3cc(CC(=O)Nc4cccc(F)c4)[nH]n3)ncnc2c1)CCOP(=O)(O)O [barasertib]
Procedure, shortened: as §1

[2] = compound: CC[C@@H]1C(=O)N(C)c2cnc(Nc3ccc(C(=O)NC4CCN(C)CC4)cc3OC)nc2N1C1CCCC1
Procedure, shortened: as §1

volasertib = compound: CC[C@@H]1C(=O)N(C)c2cnc(Nc3ccc(C(=O)N[C@H]4CC[C@H](N5CCN(CC6CC6)CC5)CC4)cc3OC)nc2N1C(C)C [volasertib]
Procedure, shortened: as §1

[3] = compound: CCn1c(C(=O)N(C2CC2)C2CC2)cc2c3c(ncn3C)c(Nc3cc(C)n(C)n3)nc21
Procedure, shortened: as §1

[4] = compound: CCn1cc(-c2ccnc3[nH]c(-c4cccc(CN(C)C)c4)cc23)c(-c2ccc(NC(=O)N(C)C)cc2)n1
Procedure, shortened: as §1

[5] = compound: CN1CCC(CNc2ccc3ncc(-c4cccc(OC(F)(F)F)c4)n3n2)CC1
Procedure, shortened: as §1

saracatinib = compound: CN1CCN(CCOc2cc(OC3CCOCC3)c3c(Nc4c(Cl)ccc5c4OCO5)ncnc3c2)CC1 [saracatinib]
Procedure, shortened: as §1

sotrastaurin = compound: CN1CCN(c2nc(C3=C(c4c[nH]c5ccccc45)C(=O)NC3=O)c3ccccc3n2)CC1 [sotrastaurin]
Procedure, shortened: as §1

alvocidib = compound: CN1CC[C@H](c2c(O)cc(O)c3c(=O)cc(-c4ccccc4Cl)oc23)[C@H](O)C1 [alvocidib]
Procedure, shortened: as §1

Tubastatin A = compound: CN1CCc2c(c3ccccc3n2Cc2ccc(C(=O)NO)cc2)C1 [Tubastatin A]
Procedure, shortened: as §1

[6] = compound: CNC(=O)C1=CC=CC=C1NC2=NC(=NC=C2Cl)NC3=C(C=C(C=C3)N4CCOCC4)OC
Procedure, shortened: as §1

defactinib = compound: CNC(=O)c1ccc(Nc2ncc(C(F)(F)F)c(NCc3nccnc3N(C)S(C)(=O)=O)n2)cc1 [defactinib]
Procedure, shortened: as §1

[7] = compound: CNc1nc(-c2ccc3c(N)n[nH]c3c2)cc(N2C[C@@H](C(=O)NC3CCCCC3)CC[C@H]2C)n1
Procedure, shortened: as §1

encorafenib = compound: COC(=O)N[C@@H](C)CNc1nccc(-c2cn(C(C)C)nc2-c2cc(Cl)cc(NS(C)(=O)=O)c2F)n1 [encorafenib]
Procedure, shortened: as §1

[8] = compound: COC(=O)[C@H](CCSC)NC(=O)C1=C(C=C(C=C1)NC[C@H](CS)N)C2=CC=CC=C2
Procedure, shortened: as §1

[9] = compound: COc1cc2nc(-c3cc(F)ccc3O)nc(N[C@@H]3CNC[C@H]3C(C)(C)O)c2cc1OC
Procedure, shortened: as §1

gefitinib = compound: COc1cc2ncnc(Nc3ccc(F)c(Cl)c3)c2cc1OCCCN1CCOCC1 [gefitinib]
Procedure, shortened: as §1

alisertib = compound: COc1cc(Nc2ncc3c(n2)-c2ccc(Cl)cc2C(c2c(F)cccc2OC)=NC3)ccc1C(=O)O [alisertib]
Procedure, shortened: as §1

Sequence of UniProt Q13418 (Q13418 whole entry, looked up): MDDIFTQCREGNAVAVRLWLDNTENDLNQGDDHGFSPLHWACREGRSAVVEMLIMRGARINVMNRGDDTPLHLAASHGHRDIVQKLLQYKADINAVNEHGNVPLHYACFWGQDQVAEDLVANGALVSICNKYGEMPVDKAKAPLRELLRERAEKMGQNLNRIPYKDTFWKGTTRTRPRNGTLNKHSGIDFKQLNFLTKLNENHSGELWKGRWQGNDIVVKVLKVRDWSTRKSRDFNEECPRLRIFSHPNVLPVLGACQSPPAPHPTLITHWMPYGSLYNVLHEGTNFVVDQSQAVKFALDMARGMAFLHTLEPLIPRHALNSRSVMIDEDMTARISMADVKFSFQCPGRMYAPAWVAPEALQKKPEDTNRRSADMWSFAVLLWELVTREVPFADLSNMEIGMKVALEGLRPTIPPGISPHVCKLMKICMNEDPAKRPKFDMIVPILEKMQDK
Sequence of UniProt Q1KMD3 (Q1KMD3 whole entry, looked up): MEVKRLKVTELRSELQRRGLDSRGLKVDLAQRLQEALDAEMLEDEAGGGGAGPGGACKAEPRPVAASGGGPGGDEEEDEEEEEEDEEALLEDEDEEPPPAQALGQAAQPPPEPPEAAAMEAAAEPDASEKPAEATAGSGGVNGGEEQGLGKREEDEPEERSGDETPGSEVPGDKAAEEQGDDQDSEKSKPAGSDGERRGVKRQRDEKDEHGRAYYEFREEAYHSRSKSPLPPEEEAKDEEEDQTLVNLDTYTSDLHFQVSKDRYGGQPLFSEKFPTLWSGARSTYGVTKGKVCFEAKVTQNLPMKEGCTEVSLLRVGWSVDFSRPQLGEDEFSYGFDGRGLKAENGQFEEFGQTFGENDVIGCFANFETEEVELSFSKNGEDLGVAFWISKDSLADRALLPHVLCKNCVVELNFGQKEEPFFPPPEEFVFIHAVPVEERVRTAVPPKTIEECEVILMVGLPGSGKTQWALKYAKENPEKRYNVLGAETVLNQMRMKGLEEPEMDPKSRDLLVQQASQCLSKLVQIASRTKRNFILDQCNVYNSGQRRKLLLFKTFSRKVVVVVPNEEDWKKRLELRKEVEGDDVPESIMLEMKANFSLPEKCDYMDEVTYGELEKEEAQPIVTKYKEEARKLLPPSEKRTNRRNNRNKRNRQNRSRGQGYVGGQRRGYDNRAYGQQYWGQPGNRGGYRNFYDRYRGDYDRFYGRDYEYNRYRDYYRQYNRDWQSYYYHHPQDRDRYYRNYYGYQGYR
Sequence of UniProt Q15046 (Q15046 whole entry, looked up): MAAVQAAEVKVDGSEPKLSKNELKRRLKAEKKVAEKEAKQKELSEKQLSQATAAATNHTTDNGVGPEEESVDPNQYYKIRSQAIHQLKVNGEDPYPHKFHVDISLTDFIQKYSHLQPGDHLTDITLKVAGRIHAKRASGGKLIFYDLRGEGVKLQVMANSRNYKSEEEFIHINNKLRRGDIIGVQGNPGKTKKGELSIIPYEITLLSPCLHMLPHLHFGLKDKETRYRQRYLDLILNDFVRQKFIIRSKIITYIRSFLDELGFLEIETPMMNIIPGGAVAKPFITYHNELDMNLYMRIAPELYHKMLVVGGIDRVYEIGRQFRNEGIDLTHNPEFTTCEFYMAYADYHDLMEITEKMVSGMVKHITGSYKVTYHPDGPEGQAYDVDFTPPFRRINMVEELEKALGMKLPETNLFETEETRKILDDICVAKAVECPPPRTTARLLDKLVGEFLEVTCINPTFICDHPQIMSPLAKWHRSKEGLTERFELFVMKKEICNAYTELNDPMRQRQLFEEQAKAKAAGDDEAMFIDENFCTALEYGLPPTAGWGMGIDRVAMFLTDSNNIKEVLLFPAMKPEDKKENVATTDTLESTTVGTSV
Sequence of UniProt Q9UGL1 (Q9UGL1 whole entry, looked up): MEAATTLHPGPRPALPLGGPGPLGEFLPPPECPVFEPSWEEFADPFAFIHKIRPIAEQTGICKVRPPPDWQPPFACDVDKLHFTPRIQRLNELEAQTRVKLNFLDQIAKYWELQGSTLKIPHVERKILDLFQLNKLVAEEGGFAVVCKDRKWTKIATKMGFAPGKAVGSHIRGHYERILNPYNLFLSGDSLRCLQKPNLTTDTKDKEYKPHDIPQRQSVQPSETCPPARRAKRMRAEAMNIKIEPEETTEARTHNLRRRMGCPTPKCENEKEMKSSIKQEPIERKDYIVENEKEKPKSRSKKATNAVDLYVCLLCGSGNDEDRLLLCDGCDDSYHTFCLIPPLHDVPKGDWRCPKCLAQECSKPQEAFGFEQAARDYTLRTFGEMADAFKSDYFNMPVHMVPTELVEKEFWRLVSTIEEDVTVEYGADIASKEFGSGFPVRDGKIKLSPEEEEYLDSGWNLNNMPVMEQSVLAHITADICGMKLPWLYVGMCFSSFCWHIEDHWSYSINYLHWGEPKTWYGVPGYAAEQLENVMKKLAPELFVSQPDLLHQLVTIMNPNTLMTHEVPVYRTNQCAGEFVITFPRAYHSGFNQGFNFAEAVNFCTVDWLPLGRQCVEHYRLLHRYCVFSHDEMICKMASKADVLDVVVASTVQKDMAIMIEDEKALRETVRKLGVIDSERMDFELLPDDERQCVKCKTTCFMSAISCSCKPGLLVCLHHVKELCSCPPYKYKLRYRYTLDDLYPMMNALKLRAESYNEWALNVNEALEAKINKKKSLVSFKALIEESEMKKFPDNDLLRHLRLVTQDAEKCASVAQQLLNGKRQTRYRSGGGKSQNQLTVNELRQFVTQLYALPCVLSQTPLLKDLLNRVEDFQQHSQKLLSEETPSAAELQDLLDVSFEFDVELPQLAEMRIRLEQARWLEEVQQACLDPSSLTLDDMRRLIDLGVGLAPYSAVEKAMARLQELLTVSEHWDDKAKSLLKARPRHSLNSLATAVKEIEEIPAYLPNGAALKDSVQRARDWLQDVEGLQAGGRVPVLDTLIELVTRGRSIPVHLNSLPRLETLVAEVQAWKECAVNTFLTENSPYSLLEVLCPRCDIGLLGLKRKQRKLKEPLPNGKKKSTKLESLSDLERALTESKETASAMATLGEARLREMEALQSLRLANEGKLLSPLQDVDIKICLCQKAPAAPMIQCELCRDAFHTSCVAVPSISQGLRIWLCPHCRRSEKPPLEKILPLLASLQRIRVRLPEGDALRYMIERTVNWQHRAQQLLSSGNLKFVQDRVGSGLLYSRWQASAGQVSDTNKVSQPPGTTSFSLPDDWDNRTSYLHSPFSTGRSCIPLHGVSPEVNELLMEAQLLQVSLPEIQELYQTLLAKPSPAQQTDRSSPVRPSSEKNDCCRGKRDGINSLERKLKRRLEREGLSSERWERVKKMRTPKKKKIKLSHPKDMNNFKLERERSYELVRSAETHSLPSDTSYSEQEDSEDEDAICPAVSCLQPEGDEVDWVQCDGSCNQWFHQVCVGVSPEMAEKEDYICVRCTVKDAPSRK
Sequence of UniProt Q01581 (Q01581 whole entry, looked up): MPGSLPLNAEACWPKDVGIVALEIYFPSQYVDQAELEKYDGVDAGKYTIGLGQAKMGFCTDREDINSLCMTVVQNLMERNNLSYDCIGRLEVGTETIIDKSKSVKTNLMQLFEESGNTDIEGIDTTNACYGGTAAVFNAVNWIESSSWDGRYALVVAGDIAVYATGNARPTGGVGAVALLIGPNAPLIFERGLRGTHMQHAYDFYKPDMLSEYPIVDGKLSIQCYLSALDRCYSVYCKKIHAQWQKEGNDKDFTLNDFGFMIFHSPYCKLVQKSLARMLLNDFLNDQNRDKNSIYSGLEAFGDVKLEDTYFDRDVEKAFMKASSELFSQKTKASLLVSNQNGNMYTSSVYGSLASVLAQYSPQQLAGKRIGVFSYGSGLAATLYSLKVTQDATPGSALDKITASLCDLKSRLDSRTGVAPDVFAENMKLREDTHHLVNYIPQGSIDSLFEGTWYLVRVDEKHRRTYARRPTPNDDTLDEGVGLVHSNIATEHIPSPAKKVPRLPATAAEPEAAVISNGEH
Sequence of UniProt P49841 (P49841 whole entry, looked up): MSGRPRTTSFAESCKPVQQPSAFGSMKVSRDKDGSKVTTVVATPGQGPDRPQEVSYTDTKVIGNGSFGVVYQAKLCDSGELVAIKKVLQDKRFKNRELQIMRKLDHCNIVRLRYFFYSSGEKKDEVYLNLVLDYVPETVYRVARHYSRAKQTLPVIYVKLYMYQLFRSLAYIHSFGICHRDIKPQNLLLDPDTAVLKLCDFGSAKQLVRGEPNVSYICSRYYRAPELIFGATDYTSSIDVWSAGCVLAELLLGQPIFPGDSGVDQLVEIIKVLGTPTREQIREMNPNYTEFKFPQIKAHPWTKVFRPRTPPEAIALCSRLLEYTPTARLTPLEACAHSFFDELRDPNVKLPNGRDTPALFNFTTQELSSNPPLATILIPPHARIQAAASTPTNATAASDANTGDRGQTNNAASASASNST
Sequence of UniProt P23677 (P23677 whole entry, looked up): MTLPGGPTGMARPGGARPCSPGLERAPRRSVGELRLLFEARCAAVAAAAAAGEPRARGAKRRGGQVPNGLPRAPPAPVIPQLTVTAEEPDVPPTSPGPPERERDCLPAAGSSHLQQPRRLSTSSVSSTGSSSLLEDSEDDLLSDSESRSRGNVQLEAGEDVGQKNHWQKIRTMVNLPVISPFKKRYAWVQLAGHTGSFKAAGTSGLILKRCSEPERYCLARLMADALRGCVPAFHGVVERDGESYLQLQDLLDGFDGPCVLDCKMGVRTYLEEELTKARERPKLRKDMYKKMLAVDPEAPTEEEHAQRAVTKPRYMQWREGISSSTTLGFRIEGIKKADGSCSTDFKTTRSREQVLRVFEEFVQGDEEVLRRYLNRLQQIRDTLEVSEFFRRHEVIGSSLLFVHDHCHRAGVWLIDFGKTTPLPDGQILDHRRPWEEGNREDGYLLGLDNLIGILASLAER
Sequence of UniProt P50053 (P50053 whole entry, looked up): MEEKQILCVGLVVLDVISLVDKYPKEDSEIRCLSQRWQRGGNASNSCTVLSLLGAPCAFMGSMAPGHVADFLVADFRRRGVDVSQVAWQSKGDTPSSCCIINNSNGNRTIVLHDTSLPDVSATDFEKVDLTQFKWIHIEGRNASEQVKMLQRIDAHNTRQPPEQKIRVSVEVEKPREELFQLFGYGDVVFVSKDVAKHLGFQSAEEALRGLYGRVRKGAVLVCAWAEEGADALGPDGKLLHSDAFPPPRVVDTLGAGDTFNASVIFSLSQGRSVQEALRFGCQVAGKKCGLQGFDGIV

| Target | log2 fold change (vemurafenib) | log2 fold change [1] | log2 fold change (barasertib) | log2 fold change [2] | log2 fold change (volasertib) | log2 fold change [3] | log2 fold change [4] | log2 fold change [5] | log2 fold change (saracatinib) | log2 fold change (sotrastaurin) | log2 fold change (alvocidib) | log2 fold change (Tubastatin A) | log2 fold change [6] | log2 fold change (defactinib) | log2 fold change [7] | log2 fold change (encorafenib) | log2 fold change [8] | log2 fold change [9] | log2 fold change (gefitinib) | log2 fold change (alisertib) |
| --- | --- | --- | --- | --- | --- | --- | --- | --- | --- | --- | --- | --- | --- | --- | --- | --- | --- | --- | --- | --- |
| GSK3B isoform 2 (UniProt P49841) | -0.009 | 0.038 | 0.026 | -0.015 | -0.093 | -0.011 | -0.013 | 0.096 | -0.049 | 0.601 | 0.518 | -0.077 | 0.015 | 0.562 | 0.114 | 0.425 | -0.114 | 0 | 0.029 | – |
| IRF2BPL (UniProt Q9H1B7) | -0.039 | 0.026 | 0.024 | 0.04 | 0.001 | 0.022 | -0.195 | 0.111 | 0.025 | -0.005 | -0.076 | -0.047 | 0.01 | -0.007 | 0.048 | -0.017 | -0.06 | -0.013 | -0.05 | -0.031 |
| KDM5B isoform 2 (UniProt Q9UGL1) | 0.043 | 0.073 | 0.039 | 0.138 | 0.071 | -0.059 | -0.107 | -0.034 | -0.113 | -0.136 | -0.048 | 0.021 | -0.007 | 0.08 | 0.307 | -0.094 | 0.075 | 0.014 | – | – |
| INTS1 (UniProt Q8N201) | 0.042 | -0.096 | -0.01 | 0.044 | -0.033 | 0.007 | 0.06 | -0.041 | 0 | -0.002 | 0.009 | -0.028 | 0.013 | 0.019 | 0.004 | 0.028 | -0.018 | 0.007 | -0.04 | 0.021 |
| GTF2A1 (UniProt P52655) | -0.028 | 0.01 | 0.018 | 0.042 | 0.035 | 0.015 | 0.033 | -0.042 | -0.004 | 0.024 | 0.165 | 0.006 | -0.047 | 0.033 | 0.048 | -0.005 | -0.026 | -0.024 | 0.008 | -0.029 |
| GMDS (UniProt O60547) | 0.057 | 0.012 | 0.027 | -0.088 | -0.034 | -0.023 | 0.019 | 0.042 | -0.033 | 0.019 | 0.036 | -0.057 | -0.017 | 0.042 | 0.003 | -0.059 | 0.123 | 0.023 | -0.012 | 0.016 |
| KHK isoform 2 (UniProt P50053) | -0.021 | 0 | 0.052 | -0.053 | 0.017 | 0.076 | 0.404 (active) | -0.072 | 0.067 | 0.013 | 0.058 | -0.001 | -0.057 | -0.038 | -0.068 | 0.03 | -0.02 | 0.083 | -0.038 | 0.008 |
| HNRNPUL2 (UniProt Q1KMD3) | 0.024 | 0.017 | 0.038 | 0.005 | -0.009 | -0.012 | -0.029 | 0.008 | 0.029 | 0.04 | -0.001 | 0.007 | 0.004 | 0.002 | -0.009 | -0.023 | 0.105 | 0.019 | -0.023 | 0.009 |
| GYPA (UniProt P02724) | -0.011 | -0.008 | 0.254 | 0.188 | 0.009 | -0.081 | 0.587 (active) | -0.259 | 0.01 | 0.011 | 0.311 | 0.068 | 0.005 | 0.063 | 0.207 | -0.004 | -0.015 | 0.06 | – | – |
| ISY1 isoform 1 (UniProt Q9ULR0) | -0.186 | 0.034 | 0.018 | 0.066 | -0.025 | -0.012 | -0.101 | 0.02 | 0.026 | 0.032 | -0.05 | -0.03 | 0.013 | 0.082 | 0.366 (active) | -0.03 | -0.149 | 0.016 | 0.075 | -0.012 |
| GIT1 (UniProt Q9Y2X7) | -0.073 | 0.028 | -0.008 | -0.044 | -0.043 | -0.007 | 0.132 | 0.046 | 0 | 0.012 | 0.015 | -0.04 | 0.022 | 0.023 | -0.084 | 0.002 | 0.026 | -0.011 | -0.031 | 0.05 |
| KARS1 (UniProt Q15046) | 0.003 | -0.002 | 0.002 | -0.072 | -0.026 | 0.024 | 0.046 | -0.052 | 0.004 | 0.004 | 0.027 | -0.01 | -0.037 | 0 | -0.035 | -0.028 | 0.379 (active) | -0.011 | -0.022 | 0.012 |
| ITPKA (UniProt P23677) | -0.007 | 0.019 | 0.041 | -0.105 | -0.065 | -0.03 | 0 | 0.054 | 0.013 | -0.045 | -0.001 | -0.194 | -0.017 | 0.017 | 0.015 | -0.021 | 0.375 (active) | 0 | 0.011 | -0.004 |
| ILK (UniProt Q13418) | 0.029 | -0.024 | 0.059 | -0.03 | -0.072 | 0.016 | -0.034 | -0.019 | 0.011 | -0.002 | 0.002 | -0.084 | -0.002 | -0.026 | -0.061 | -0.032 | 0.038 | -0.04 | 0.013 | 0.007 |
| HECTD3 (UniProt Q5T447) | -0.046 | 0.007 | -0.039 | -0.022 | -0.024 | 0.018 | -0.004 | -0.027 | 0.032 | 0.027 | 0.007 | -0.047 | 0.02 | 0.045 | -0.023 | 0.02 | 0.11 | 0.002 | 0.014 | -0.015 |
| HMGCS1 (UniProt Q01581) | 0.008 | -0.009 | -0.038 | -0.003 | -0.017 | 0.014 | -0.005 | 0.009 | 0.004 | -0.014 | 0.021 | -0.073 | 0.004 | -0.011 | 0.006 | -0.021 | 0.078 | -0.002 | 0.013 | 0.012 |
